The supplement of paper PMC12494721
Structures can show the parent of a compound that is named as a salt.

Columns and labels:
Conditions in all cases: incubation time: 27 h, anaerobic, 37 °C;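 for the amine columns active = adjusted P below 0.05 in both replicates with a change the same way and a mean fold change under 0.8 or over 1.25; inactive = the rest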
[1] = tested on: Clostridium sporogenes DSM 1664; assay: growth (OD595) fold change vs plate DMSO controls (fold change (ratio)); higher = more growth
Outline: (§1)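 The 96-well mGAM cultures had been kept anaerobic for 27 h at 37 °C before being shaken and read at 595 nm. Blank subtraction, compound background correction with 20 µM compound solutions in water, and a calibration factor of 5 turned the readings into OD. Growth is given as the fold change versus the median of plate DMSO controls. Fold changes above 1.5 were set to NA, and the values are means of 2 biological replicates.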

Escherichia coli IAI1 [2] = assay: as above
Outline: as §1

[3] = tested on: Klebsiella aerogenes DSM 30053; assay: as above
Outline: as §1

[4] = tested on: Ruminococcus gnavus DSM 108212; assay: as above
Outline: as §1

[5] = tested on: Klebsiella aerogenes DSM 30053; assay: fold change of Histamine concentration vs plate DMSO controls (fold change (ratio)); higher = more amine produced, active = hit call of the paper (significant change in both replicates, either direction)
Outline: (§2)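 Amines were quantified by LC–triple-quadrupole MS in dynamic MRM mode against external calibration curves, with drift correction within each batch. The samples were whole anaerobic mGAM cultures of four gut bacterial strains, grown for 27 h at 37 °C in 80 µL wells and extracted with cold acetonitrile/methanol with 0.1% formic acid, then centrifuged. Values are reported as fold change over DMSO controls on the same plate. The mean of 2 biological replicates is given.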

[6] = tested on: Clostridium sporogenes DSM 1664; assay: fold change of Tryptamine concentration vs plate DMSO controls (fold change (ratio)); higher = more amine produced, active = hit call of the paper (significant change in both replicates, either direction)
Outline: as §2

[7] = tested on: Ruminococcus gnavus DSM 108212; assay: as above
Outline: as §2

Escherichia coli IAI1 [8] = assay: fold change of Putrescine concentration vs plate DMSO controls (fold change (ratio)); higher = more amine produced, active = hit call of the paper (significant change in both replicates, either direction)
Outline: as §2

[9] = tested on: Klebsiella aerogenes DSM 30053; assay: as above
Outline: as §2

Escherichia coli IAI1 [10] = assay: fold change of Cadaverine concentration vs plate DMSO controls (fold change (ratio)); higher = more amine produced, active = hit call of the paper (significant change in both replicates, either direction)
Outline: as §2

[11] = tested on: Klebsiella aerogenes DSM 30053; assay: as above
Outline: as §2

[12] = tested on: Ruminococcus gnavus DSM 108212; assay: fold change of 2-Phenylethylamine concentration vs plate DMSO controls (fold change (ratio)); higher = more amine produced, active = hit call of the paper (significant change in both replicates, either direction)
Outline: as §2

SMILES	growth [1]	growth (Escherichia coli IAI1 [2])	growth [3]	growth [4]	fold change of Histamine concentration [5]	fold change of Tryptamine concentration [6]	fold change of Tryptamine concentration [7]	fold change of Putrescine concentration (Escherichia coli IAI1 [8])	fold change of Putrescine concentration [9]	fold change of Cadaverine concentration (Escherichia coli IAI1 [10])	fold change of Cadaverine concentration [11]	fold change of 2-Phenylethylamine concentration [12]
CCn1nc(C(=O)O)c(=O)c2cc3c(cc21)OCO3 [Cinoxacin] (20 µM)	0.547	0.0392	0.544	1.06	0.506 (active)	0.724 (active)	1 (inactive)	0.749 (inactive)	1.06 (inactive)	1.61 (active)	1.01 (inactive)	1 (inactive)
CC(/C=C1\SC(=S)N(CC(=O)O)C1=O)=C\c1ccccc1 [Epalrestat] (20 µM)	1.15	0.964	1.05	0.896	1.05 (inactive)	1.01 (inactive)	1.16 (inactive)	1.14 (inactive)	0.992 (inactive)	0.932 (inactive)	1.12 (inactive)	1.44 (inactive)
CCC(NC(C)C)C(O)c1ccc(O)c(O)c1 (stereo not given) [Isoetharine mesylate salt] (20 µM)	1.13	1.06	0.99	0.992	1 (inactive)	0.966 (inactive)	0.977 (inactive)	1.11 (inactive)	0.995 (inactive)	0.987 (inactive)	0.994 (inactive)	0.92 (inactive)
O=C(C1CCCCC1)N1CC(=O)N2CCc3ccccc3C2C1 (stereo not given) [Praziquantel] (20 µM)	1.01	0.975	0.99	0.82	1.06 (inactive)	0.989 (inactive)	1.03 (inactive)	0.947 (inactive)	1.02 (inactive)	1.02 (inactive)	0.978 (inactive)	0.992 (inactive)
CNC(=C[N+](=O)[O-])NCCSCc1ccc(CN(C)C)o1 [Ranitidine hydrochloride] (20 µM)	1.07	1.01	1.07	1.47	0.953 (inactive)	1.05 (inactive)	0.99 (inactive)	0.996 (inactive)	1.01 (inactive)	1.03 (inactive)	1.02 (inactive)	0.984 (inactive)
N=C(N)NCc1cccc(I)c1 [Iobenguane sulfate] (20 µM)	0.944	0.983	0.971	0.721	0.89 (inactive)	1 (inactive)	1.08 (inactive)	0.949 (inactive)	0.914 (inactive)	1.04 (inactive)	1.1 (inactive)	1.09 (inactive)
COc1ccc(C2C(=O)c3ccccc3C2=O)cc1 [Anisindione] (20 µM)	0.917	0.951	0.965	1.04	1.03 (inactive)	0.976 (inactive)	0.994 (inactive)	0.953 (inactive)	1 (inactive)	0.994 (inactive)	0.991 (inactive)	0.951 (inactive)
OC[C@@H](O)[C@@H](O)CO [Erythritol] (50 µM)	0.882	1.12	0.977	1.02	1.05 (inactive)	1 (inactive)	0.974 (inactive)	1.03 (inactive)	0.995 (inactive)	1.05 (inactive)	0.993 (inactive)	0.945 (inactive)
COc1cc2c(cc1OC)C(=O)C(CC1CCN(Cc3ccccc3)CC1)C2 (stereo not given) [Donepezil hydrochloride] (20 µM)	1.2	1.23	1.02	0.917	1.53 (inactive)	0.947 (inactive)	1.03 (inactive)	1.24 (inactive)	2.04 (inactive)	0.981 (inactive)	1.21 (inactive)	1.08 (inactive)
N#Cc1ccc(Oc2ccc3c(c2)COB3O)cc1 [Crisaborole] (20 µM)	1.06	0.983	1.02	1.12	0.998 (inactive)	0.95 (inactive)	0.688 (active)	1.03 (inactive)	0.987 (inactive)	1 (inactive)	0.994 (inactive)	0.799 (inactive)
CCOC(=O)c1ccc(OC(=O)CCCCCNC(=N)N)cc1 [Gabexate mesilate] (20 µM)	1.07	1	0.974	1.02	0.978 (inactive)	0.953 (inactive)	0.865 (inactive)	1.01 (inactive)	1.07 (inactive)	0.998 (inactive)	1.04 (inactive)	0.776 (inactive)
CCn1cc(C(=O)O)c(=O)c2cnc(N3CCCC3)nc21 [Piromidic acid] (20 µM)	1.09	1.01	1	0.973	0.944 (inactive)	1.02 (inactive)	1.06 (inactive)	0.913 (inactive)	1.02 (inactive)	1.06 (inactive)	0.999 (inactive)	1.09 (inactive)
C#C[C@]1(O)CC[C@H]2[C@@H]3CCc4cc(OC)ccc4[C@H]3CC[C@@]21C [Mestranol] (20 µM)	0.992	0.999	1.09	1.14	0.93 (inactive)	1.04 (inactive)	0.893 (inactive)	0.949 (inactive)	1.01 (inactive)	1.01 (inactive)	1.01 (inactive)	0.831 (inactive)
CC(=O)[C@H]1CC[C@H]2[C@@H]3C[C@H](C)C4=CC(=O)CC[C@]4(C)[C@H]3[C@@H](O)C[C@]12C [Medrysone] (20 µM)	1.08	1.03	1.05	1.03	1.02 (inactive)	1.03 (inactive)	1.01 (inactive)	0.978 (inactive)	1 (inactive)	1.02 (inactive)	0.996 (inactive)	1.01 (inactive)
OC[C@H]1O[C@@H](O[C@H]2[C@H](O)[C@@H](O)[C@H](O)O[C@@H]2CO)[C@H](O)[C@@H](O)[C@H]1O [Lactose] (50 µM)	0.993	1.02	1.05	1.07	1.01 (inactive)	0.96 (inactive)	0.989 (inactive)	1.03 (inactive)	1.01 (inactive)	0.984 (inactive)	1.02 (inactive)	0.976 (inactive)
NC(=O)N/N=C/c1ccc([N+](=O)[O-])o1 [Nitrofural] (20 µM)	1.07	1	0.973	0.979	0.768 (inactive)	0.906 (inactive)	0.792 (active)	0.6 (active)	0.947 (inactive)	1.22 (inactive)	1.01 (inactive)	0.836 (inactive)
CC(C)(S)C(N)C(=O)O (racemic) [D,L-Penicillamine] (20 µM)	1.05	1.08	1.02	0.873	0.909 (inactive)	0.993 (inactive)	0.968 (inactive)	0.99 (inactive)	0.954 (inactive)	1 (inactive)	0.974 (inactive)	0.956 (inactive)
C[C@]12CC[C@H]3C(=CCc4cc(O)ccc43)[C@@H]1CCC2=O [Equilin] (20 µM)	0.994	0.964	0.954	1	1.01 (inactive)	1.02 (inactive)	0.996 (inactive)	1.07 (inactive)	0.996 (inactive)	1.03 (inactive)	0.978 (inactive)	0.93 (inactive)
Nc1ccc(/N=N/c2ccccc2)c(N)n1 [Phenazopyridine hydrochloride] (20 µM)	1.12	0.985	0.982	1.06	0.998 (inactive)	0.991 (inactive)	1.02 (inactive)	0.969 (inactive)	0.986 (inactive)	1.02 (inactive)	0.994 (inactive)	0.969 (inactive)
CC[C@H]1OC(=O)[C@H](C)[C@@H](O[C@H]2C[C@@](C)(OC)[C@@H](O)[C@H](C)O2)[C@H](C)[C@@H](O[C@@H]2O[C@H](C)C[C@H](N(C)C)[C@H]2O)[C@](C)(OC)C[C@@H](C)C(=O)[C@H](C)[C@@H](O)[C@]1(C)O [Clarithromycin] (20 µM)	0	0.665	0.941	0.257	0.636 (inactive)	0.0515 (active)	0.11 (active)	0.434 (inactive)	0.888 (inactive)	0.944 (inactive)	1.03 (inactive)	0.118 (active)
COC(=O)C1=C(C)NC(C)=C(C(=O)OC2CCCN(Cc3ccccc3)C2)C1c1cccc([N+](=O)[O-])c1 (stereo not given) [Benidipine hydrochloride] (20 µM)	1.1	1.23	1.02	0.864	0.929 (inactive)	0.912 (inactive)	0.983 (inactive)	1.24 (inactive)	1.02 (inactive)	0.989 (inactive)	1.02 (inactive)	0.986 (inactive)
Cc1ccc2c(c1)c1c3n2CCNC3CCC1 (stereo not given) [Pirlindole mesylate] (20 µM)	0.975	1.06	0.98	1	0.963 (inactive)	0.987 (inactive)	1.05 (inactive)	1.06 (inactive)	1 (inactive)	1.01 (inactive)	1 (inactive)	1.08 (inactive)
CNCCc1ccccn1 [Betahistine mesylate] (20 µM)	1.26	1	1.02	1.25	0.991 (inactive)	0.994 (inactive)	1.02 (inactive)	1.03 (inactive)	0.995 (inactive)	0.967 (inactive)	0.993 (inactive)	1.01 (inactive)
COc1ncnc(NS(=O)(=O)c2ccc(N)cc2)c1OC [Sulfadoxine] (20 µM)	1	1.01	1.04	1.19	1.02 (inactive)	0.997 (inactive)	0.985 (inactive)	1.01 (inactive)	0.997 (inactive)	1 (inactive)	1.01 (inactive)	0.968 (inactive)
Nc1cccc2c1C(=O)N(C1CCC(=O)NC1=O)C2=O (stereo not given) [Pomalidomide] (20 µM)	1.09	1.02	1.02	1.04	1.13 (inactive)	1.12 (inactive)	1.03 (inactive)	0.938 (inactive)	1.04 (inactive)	0.954 (inactive)	1.03 (inactive)	1.07 (inactive)
